Inconclusive results are not listed. Where a call stands in place of a potency, no number is given. Activity calls are given as the source filed them. Unless noted, the call rests on the fitted dose curve; in most records, active means well fitted curve in the direction sought with a large enough effect; inconclusive means small, poorly fitted or top-dose-only effect, or another doubt; inactive means no such curve, though single readings can be large; an effect the other way counts as inactive or inconclusive.
Tests used:
[1] = Nrf2 qHTS screen for inhibitors: Validation (AID 493153; active means well fitted inhibition curve with a large enough effect in the main read-out, with a control signal flat, not every such curve was filed as active); settings: Potency: luciferase luminescence; viability change: measured here: cytotoxicity max response
Procedure, shortened: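 Luminescence from an ARE-firefly luciferase reporter in A549 cells gives Nrf2 inhibition; an earlier CellTiter-Fluor fluorescent read flags cytotoxicity. Cells in 5% FBS OPTI-MEM received compound dilution series for 18-24 h at 37°C.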

[2] = qHTS for Inhibitors of Cell Surface uPA Generation: Validation Assay (AID 493164)
Procedure, shortened: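 RAW 264.7 cells (4000/well) were plated overnight, then exposed for 18 h at 37 C, 5% CO2 to compounds in a 7-point 1:5 titration (2.45 nM–38.3 uM final). Intracellular ATP was read by ATP-Lite luminescence.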

[3] = biological target: Galactokinase (Homo sapiens) (UniProt P51570); assay: qHTS Validation Assay for Inhibitors of Human Galactokinase (GALK) (AID 493189)
Galactokinase (Homo sapiens), sequence (P51570 whole entry, looked up): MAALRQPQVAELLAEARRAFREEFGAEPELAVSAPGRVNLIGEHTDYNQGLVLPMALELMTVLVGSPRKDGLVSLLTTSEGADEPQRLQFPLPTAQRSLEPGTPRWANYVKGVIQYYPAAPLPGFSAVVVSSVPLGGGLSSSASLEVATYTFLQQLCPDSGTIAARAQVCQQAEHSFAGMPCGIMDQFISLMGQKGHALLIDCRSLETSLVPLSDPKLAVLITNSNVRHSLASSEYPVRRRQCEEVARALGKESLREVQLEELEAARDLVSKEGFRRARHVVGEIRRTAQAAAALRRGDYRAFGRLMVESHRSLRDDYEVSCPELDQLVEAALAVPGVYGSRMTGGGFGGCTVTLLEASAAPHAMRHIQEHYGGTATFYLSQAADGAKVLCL
Procedure, shortened: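 GALK (5 nM) with 35 uM ATP and 100 uM galactose in HEPES pH 8.0 with MgCl2, NaCl, DTT and BSA. Reaction ran 1 h at room temperature. Residual ATP read by Kinase-Glo Plus luminescence.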

[4] = Validation screen for small molecules that induce DNA re-replication in SW480 colon adenocarcinoma cells (AID 504364)
Procedure, shortened: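 250 cells/well; compound pinned in; 48 hr, 37 C, 5% CO2; Hoechst added, 40 min; nuclear fluorescence imaged, 405 ex / 500-530 em; re-replication scored as increase in high-intensity nuclei.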

[5] = biological target: Peptidyl-prolyl cis-trans isomerase NIMA-interacting 1 (Homo sapiens) (UniProt Q13526); assay: qHTS Validation Assay to Find Inhibitors of Pin1 (AID 504536; active means well fitted inhibition curve with a large enough effect in the polarisation, with a control signal flat, not every such curve was filed as active; the % refers to the polarisation; further: potency means the concentration at half of the fitted maximal effect)
Peptidyl-prolyl cis-trans isomerase NIMA-interacting 1 (Homo sapiens), sequence (Q13526 whole entry, looked up): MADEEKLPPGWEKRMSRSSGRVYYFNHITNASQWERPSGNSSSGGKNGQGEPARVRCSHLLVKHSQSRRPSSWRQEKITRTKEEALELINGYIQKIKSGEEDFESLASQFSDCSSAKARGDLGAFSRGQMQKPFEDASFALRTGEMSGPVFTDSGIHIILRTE
Procedure, shortened: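 Fluorescence polarization competition: compounds (titration) displace HiFluor-488-labeled Pin1-1b peptide from Pin1 (0.3 uM final) in pH 7.5 HEPES buffer with DTT, 10 min at room temperature; %Activity normalized to no-enzyme wells, curves fitted.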

[6] = biological target: Phosphoglycerate kinase, glycosomal (Trypanosoma brucei brucei) (UniProt P07378); assay: qHTS Validation Assay to Find Inhibitors of Phosphoglycerate Kinase (AID 504547)
Phosphoglycerate kinase, glycosomal (Trypanosoma brucei brucei), sequence (P07378 whole entry, looked up): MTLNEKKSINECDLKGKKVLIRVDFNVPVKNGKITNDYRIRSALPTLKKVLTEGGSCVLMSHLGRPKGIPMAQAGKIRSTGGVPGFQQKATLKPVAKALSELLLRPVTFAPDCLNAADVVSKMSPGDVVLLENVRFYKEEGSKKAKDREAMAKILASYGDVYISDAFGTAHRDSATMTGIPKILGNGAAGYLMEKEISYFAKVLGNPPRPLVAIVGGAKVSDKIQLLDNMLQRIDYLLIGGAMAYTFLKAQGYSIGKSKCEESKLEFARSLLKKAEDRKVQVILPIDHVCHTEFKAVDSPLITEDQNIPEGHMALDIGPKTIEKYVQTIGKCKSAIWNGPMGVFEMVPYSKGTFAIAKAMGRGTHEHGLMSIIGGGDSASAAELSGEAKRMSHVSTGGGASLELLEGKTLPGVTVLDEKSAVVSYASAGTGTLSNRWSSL
Procedure, shortened: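 Inhibition of the enzyme is judged by a Kinase-Glo Plus luminescent signal following a one-hour incubation at room temperature. Because 1,3-BPG is unstable, it is made in situ by GAPDH at 100nM final; no-PGK wells define the baseline.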

[7] = biological target: phosphoglycerate mutase (Leishmania major) (UniProt Q4Q090); assay: qHTS Validation Assay to Find Inhibitors of Phosphoglycerate Mutase (AID 504548); settings: Potency: inhibition qHTS;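 further: end-point luminescence from Kinase-GloPlus after the PGAM reaction; series mostly up to about 58 µM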
phosphoglycerate mutase (Leishmania major), sequence (Q4Q090 1-553): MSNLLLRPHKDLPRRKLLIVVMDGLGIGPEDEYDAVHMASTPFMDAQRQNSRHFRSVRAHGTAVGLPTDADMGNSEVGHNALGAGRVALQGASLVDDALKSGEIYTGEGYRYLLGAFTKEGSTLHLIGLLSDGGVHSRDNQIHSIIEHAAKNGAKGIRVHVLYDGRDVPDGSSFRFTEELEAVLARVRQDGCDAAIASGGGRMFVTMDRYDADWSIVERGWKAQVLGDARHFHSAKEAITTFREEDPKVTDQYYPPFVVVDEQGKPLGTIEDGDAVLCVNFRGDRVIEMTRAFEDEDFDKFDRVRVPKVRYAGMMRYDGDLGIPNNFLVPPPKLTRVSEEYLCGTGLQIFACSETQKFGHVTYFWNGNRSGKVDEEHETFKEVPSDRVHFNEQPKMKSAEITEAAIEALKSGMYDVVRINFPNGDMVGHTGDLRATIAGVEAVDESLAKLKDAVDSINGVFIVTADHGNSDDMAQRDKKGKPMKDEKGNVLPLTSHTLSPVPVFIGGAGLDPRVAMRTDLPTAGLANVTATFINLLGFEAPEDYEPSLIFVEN
Procedure, shortened: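 L. major PGAM (1.25nM final) was added to substrate buffer and pinned compound, incubated 45 minutes at room temperature, then Kinase-GloPlus added; luminescence read after 10 minutes. Buffer: 100 mM TEA pH 7.6, 5 mM MgCl2, 0.01% Tween-20.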

[8] = biological target: Ubiquitin carboxyl-terminal hydrolase 1 (Homo sapiens) (UniProt O94782); assay: Inhibitors of USP1/UAF1: Pilot qHTS (AID 504865); further: nearly all actives have a fitted effect of over 35% in size; further: potency means the concentration at half of the fitted maximal effect
Ubiquitin carboxyl-terminal hydrolase 1 (Homo sapiens), sequence (O94782 whole entry, looked up): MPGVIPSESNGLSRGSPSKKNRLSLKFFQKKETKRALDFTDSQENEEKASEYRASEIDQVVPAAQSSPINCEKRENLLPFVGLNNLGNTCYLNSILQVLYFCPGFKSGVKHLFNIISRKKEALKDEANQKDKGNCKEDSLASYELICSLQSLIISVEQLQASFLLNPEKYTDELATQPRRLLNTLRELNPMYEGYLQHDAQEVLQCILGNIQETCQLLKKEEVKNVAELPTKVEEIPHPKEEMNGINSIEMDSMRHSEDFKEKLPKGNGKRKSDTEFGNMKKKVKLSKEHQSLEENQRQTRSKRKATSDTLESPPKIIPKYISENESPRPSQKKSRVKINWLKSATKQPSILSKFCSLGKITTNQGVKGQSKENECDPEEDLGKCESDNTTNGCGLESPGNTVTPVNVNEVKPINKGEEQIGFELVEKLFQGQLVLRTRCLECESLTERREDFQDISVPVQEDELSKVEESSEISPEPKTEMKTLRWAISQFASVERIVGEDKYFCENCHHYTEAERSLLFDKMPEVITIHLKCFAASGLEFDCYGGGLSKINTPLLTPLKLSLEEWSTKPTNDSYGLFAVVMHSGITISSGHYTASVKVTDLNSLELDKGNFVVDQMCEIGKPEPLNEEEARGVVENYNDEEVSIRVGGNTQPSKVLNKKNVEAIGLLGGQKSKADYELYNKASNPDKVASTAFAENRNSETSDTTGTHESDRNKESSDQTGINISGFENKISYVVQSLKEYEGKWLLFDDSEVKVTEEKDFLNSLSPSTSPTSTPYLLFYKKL
Procedure, shortened: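 USP1/UAF1 complex at 1 nM preincubated 15 min at room temperature with compound, then Ub-Rho substrate added at 150 nM final. Fluorescence (480/540 nm) read kinetically in 50 mM HEPES pH 7.8, 0.5 mM EDTA, 1 mM TCEP, 0.1 mg/ml BSA, 0.01% Tween-20.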

[9] = qHTS for Inhibitors of ATXN expression: Validation (AID 588378); further: series mostly up to about 57 µM; nearly all actives have a fitted effect of over 75% in size
Procedure, shortened: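 HEK293 cells carrying ATXN2-firefly luciferase reporter, treated with compound 24 h at 37 °C. Viability read first by CellTiter-Fluor (405/525 nm), then reporter expression by Bright-Glo luminescence; controls were a known ATXN2 expression inhibitor and a luciferase inhibitor.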

[10] = qHTS for Inhibitors of ATXN expression: Validation of Cytotoxic Assay (AID 588349)
Procedure, shortened: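 Read-out: ATP-based luminescence (CellTiter Glo) reflecting viability of HEK293 cells after 72 hr incubation at 37 degrees C with a concentration series of each compound.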

| SMILES | Potency [1] | viability change [1] [%] | outcome [2] | Potency [3] | Potency [4] | Potency [5] | Potency [6] | Potency [7] | Potency [8] | Potency [9] | Potency [10] |
| --- | --- | --- | --- | --- | --- | --- | --- | --- | --- | --- | --- |
| COc1cc(CC(=O)O)ccc1O | inactive | 3.47 | inactive | inactive | inactive | inactive | inactive | inactive | inactive | inactive | – |
| O=C(O)C1=CCCN(CCON=C(c2ccccc2)c2ccccc2)C1 | inactive | 4.51 | inactive | inactive | inactive | inactive | inactive | inactive | inactive | inactive | inactive |
| CCCCS(=N)(=O)CC[C@H](N)C(=O)O (stereo not given in full) | inactive | 0.751 | inactive | inactive | inactive | inactive | inactive | inactive | inactive | inactive | inactive |
| NC(N)=NC(N)=Nc1ccccc1 | inactive | -4.42 | inactive | inactive | inactive | inactive | inactive | inactive | inactive | inactive | inactive |
| CCN(CC)CCCCCCCCOC(=O)c1cc(OC)c(OC)c(OC)c1 | inactive | 6.3 | inactive | inactive | inactive | inactive | inactive | inactive | inactive | inactive | – |
| CC(/C=C/c1cccc(Oc2ccc(F)cc2)c1)N(O)C(N)=O (stereo not given) | inactive | 3.6 | inactive | inactive | inactive | inactive | inactive | inactive | inactive | inactive | inactive |
| O=C(O)C1=CCNCC1 | inactive | 7.14 | inactive | inactive | inactive | inactive | inactive | inactive | inactive | inactive | inactive |
| O=C(O)Cc1c[nH]c2ccc(O)cc12 | inactive | 0.136 | inactive | inactive | inactive | inactive | inactive | inactive | inactive | inactive | – |
| COc1ccc(-c2ccc(N)[n+](CCCC(=O)O)n2)cc1 | inactive | 1.33 | inactive | inactive | inactive | inactive | inactive | inactive | inactive | inactive | inactive |
| O=[N+]([O-])c1cccc2cn[nH]c12 | inactive | -18.2 | inactive | inactive | inactive | inactive | inactive | inactive | inactive | inactive | inactive |
| O=C(O)/C=C/c1cnc[nH]1 | inactive | -12.4 | inactive | inactive | inactive | inactive | inactive | inactive | inactive | inactive | inactive |
| N=C(N)SCCc1cnc[nH]1 | inactive | -8.6 | inactive | inactive | inactive | inactive | inactive | inactive | inactive | inactive | inactive |
| CCSC(=N)N | inactive | 0.659 | inactive | inactive | inactive | inactive | inactive | inactive | inactive | inactive | inactive |
| CCCCCCCCCCCCCCSCC(=O)O | inactive | 0.626 | inactive | inactive | inactive | 23.9 µM (active) | inactive | inactive | 25.1 µM (active) | inactive | inactive |
| CCC(=O)N1CCN(C(=O)c2ccccc2)CC1 | inactive | 1.55 | inactive | inactive | inactive | inactive | inactive | inactive | inactive | inactive | inactive |
| NC(=O)c1cc[n+](CC2=C(C(=O)O)N3C(=O)[C@@H](NC(=O)[C@@H](c4ccccc4)S(=O)(=O)[O-])[C@H]3SC2)cc1 | inactive | 3.59 | inactive | inactive | inactive | 9.53 µM (active) | inactive | inactive | inactive | inactive | inactive |
| N[C@@H](Cc1ccc(O)c(I)c1)C(=O)O | inactive | -2.22 | inactive | inactive | inactive | inactive | inactive | inactive | inactive | inactive | inactive |
| Cc1cccc(C)c1OCC(N)C(C)C (stereo not given) | inactive | 4.6 | inactive | inactive | inactive | inactive | inactive | inactive | inactive | inactive | inactive |
| C[N+](C)(C)CC=O | inactive | 2.93 | inactive | inactive | inactive | inactive | inactive | inactive | inactive | inactive | inactive |
| N[C@H]1CONC1=O | inactive | 1.32 | inactive | inactive | inactive | inactive | inactive | inactive | inactive | inactive | – |
| O=C1OC(=O)C2C3CCC(O3)C12 (stereo not given) | inactive | -3.78 | inactive | inactive | inactive | inactive | inactive | inactive | inactive | inactive | inactive |
| Oc1ccc(Cn2cc[nH]c2=S)cc1 | inactive | 0.593 | inactive | inactive | inactive | inactive | inactive | inactive | inactive | inactive | inactive |
| NC(=O)CC[C@H](N)C(=O)O | inactive | 2.88 | inactive | inactive | inactive | inactive | inactive | inactive | inactive | inactive | inactive |
| NC(=O)CNCCC(c1ccccc1)c1ccccc1 | inactive | 12.7 | inactive | inactive | inactive | inactive | inactive | inactive | inactive | inactive | inactive |
